Experiment [1] is described as follows: qHTS assay for small molecule agonists of the p53 signaling pathway - cell viability (AID 651633; calls by dose curve; note: nearly all actives have a fitted effect of over 30% in size). A digest of the protocol: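 p53RE-bla cells were treated with compound for 16 hours at 37 C. Cytotoxicity was then measured as CellTiter-Glo luminescence after 30 min at room temperature.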
In general terms: In qHTS, concentration-response curves come from the screen itself.

A short description of experiment [2]: qHTS assay for small molecules that induce genotoxicity in human embryonic kidney cells expressing luciferase-tagged ATAD5 - cell viability (AID 651634; calls by dose curve; note: nearly all actives have a fitted effect of over 25% in size). A digest of the protocol: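 After 15.5 hr incubation with compound at 37C, 5% CO2, HEK293T ATAD5-luciferase cells received CellTiter-Fluor reagent; fluorescence intensity was quantified following 30 min at 37C.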

Experiment [3] in a line: qHTS assay for small molecule disruptors of the mitochondrial membrane potential - cell viability (AID 720634; calls by dose curve;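 note: human HepG2 liver cancer cells; nearly all actives have a fitted effect of over 20% in size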). A digest of the protocol: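 ATP-based luminescent viability readout (CellTiter-Glo, 30 min, room temperature) in HepG2 cells multiplexed with the m-MPI membrane potential dye; compound exposure lasted 1 hr at 37 C.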
The nature of experiment [4]: qHTS assay for small molecule disruptors of the mitochondrial membrane potential (AID 720635). Note: potency is the fitted concentration of half-maximal effect. A digest of the protocol: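 HepG2 cells exposed to compound 1 hr at 37C, then Mito-MPS dye 30 min. Ratio read of aggregate (540/590 nm) versus monomer (490/535 nm) fluorescence.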
Experiment [5] can be described thus: qHTS assay to test for compound auto fluorescence at 590 nm (red) in HepG2 cells (AID 720674). An outline of the steps: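 Fluorescence at 590 nm emission following 540 nm excitation was recorded from HepG2 wells one hour after compound transfer, with DMSO-only wells as vehicle and Rose Bengal sodium equivalency as the scale.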
Experiment [6] in a line: qHTS assay to test for compound auto fluorescence at 535 nm (green) in HepG2 cells (AID 720675).
Experiment [7] is described as follows: qHTS assay to test for compound auto fluorescence at 460 nm (blue) in HEK293 cells (AID 720678). A digest of the protocol:
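HEK293, 2,000 cells/well, 10% dialyzed FBS; attach 4-5 hr 37C; pin compound or DMSO; o/n 37C/5% CO2; fluorescence 405/460 nm; triamterene-equivalent units.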

Experiment [8] is described as follows: qHTS assay to test for compound auto fluorescence at 590 nm (red) in HEK293 cells (AID 720679). A digest of the protocol: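 Intensity at 540nm excitation and 590nm emission is reported as Rose Bengal sodium-equivalent autofluorescence. Measurements followed overnight exposure (37C, 5% CO2) of HEK293 cells, 2,000 per well, to 23 nL compound.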
Experiment [9] in a line: qHTS assay to test for compound auto fluorescence at 535 nm (green) in HEK293 cells (AID 720680).
Experiment [10] can be described thus: qHTS assay to test for compound auto fluorescence at 460 nm (blue) in HEK293 cell free culture (AID 720681). A digest of the protocol: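 Compounds were added to cell-free DMEM with 10% FBS and fluorescence read directly. The blue channel used 405 nm excitation and 460 nm emission, with triamterene as the reference fluorophore.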
A short description of experiment [11]: qHTS assay to test for compound auto fluorescence at 535 nm (green) in HEK293 cell free culture (AID 720682). A digest of the protocol:
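Read-out: 485/535 nm fluorescence intensity, calibrated against fluorescein. Medium only (DMEM + 10% FBS, no cells); test compound or DMSO vehicle added by pintool before plate reading.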

The nature of experiment [12]: qHTS assay to test for compound auto fluorescence at 590 nm (red) in HEK293 cell free culture (AID 720683). A digest of the protocol: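 Cell-free wells of DMEM with 10% FBS received compound, and intrinsic fluorescence was read at excitation/emission 540/590 nm. Values expressed as equivalence to Rose Bengal sodium.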
Experiment [13] can be described thus: qHTS assay to test for compound auto fluorescence at 590 nm (red) in HepG2 cell free culture (AID 720684). An outline of the steps:
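Auto fluorescence equivalency versus Rose Bengal sodium, red channel Ex/Em 540/590 nm; compounds in cell-free MEM/10% FBS; DMSO vehicle control.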

Experiment [14] in a line: qHTS assay to test for compound auto fluorescence at 460 nm (blue) in HepG2 cell free culture (AID 720685). An outline of the steps:
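Cell-free plates of MEM plus 10% FBS received 23 nL compound or DMSO vehicle; blue-channel (405/460 nm) intensity scored against triamterene as reference fluorophore.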

Experiment [15] in a line: qHTS assay to test for compound auto fluorescence at 535 nm (green) in HepG2 cell free culture (AID 720686).
Experiment [16] is described as follows: qHTS assay to test for compound auto fluorescence at 460 nm (blue) in HepG2 cells (AID 720687). A digest of the protocol:
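HepG2 cells in MEM with 10% FBS, attached overnight at 37 C, were exposed to compound or DMSO for 1 hr at 37 C, 5% CO2. Blue fluorescence was read at 405/460 nm, with triamterene as reference fluorophore.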

Experiment [17] can be described thus: qHTS assay for small molecules that induce genotoxicity in human embryonic kidney cells expressing luciferase-tagged ATAD5 (AID 651632). Note: nearly all actives have a fitted effect of over 15% in size. A digest of the protocol:
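Quantitative HTS in HEK293T expressing luciferase-tagged ATAD5, whose levels rise upon DNA damage. Exposure ran 16 hr at 37C and 5% CO2, with luminescence read 30 min after Amplite addition at room temperature.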

The target in experiment [18] is Glucocorticoid receptor (Homo sapiens) (UniProt P04150). The experiment in a line: qHTS assay to identify small molecule agonists of the glucocorticoid receptor (GR) signaling pathway (AID 720691; active = well fitted activation curve with a large enough effect in the signal ratio in the repeat runs, not every such curve was filed as active; the % refers to the signal ratio; note: potency is the fitted concentration of half-maximal effect). The note with it: GR-bla HeLa, beta-lactamase reporter ratio, 18 h; activation: at 62.4 µM (top of the series). An outline of the steps:
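Cells: GR-bla HeLa, endogenous GR with stably integrated GRE-beta-lactamase reporter. Treatment 18 h, 37 C, compounds delivered in DMSO. Detection via LiveBLAzer B/G FRET substrate, 2 h RT, fluorescence intensity.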

For experiment [19] the target is unchanged. In words: qHTS assay to identify small molecule antagonists of the glucocorticoid receptor (GR) signaling pathway (AID 720692; active = well fitted inhibition curve with a large enough effect in the signal ratio in the repeat runs, not every such curve was filed as active; the % refers to the signal ratio). A digest of the protocol: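 Quantitative HTS in antagonist format: HeLa cells expressing endogenous GR and a stably integrated GRE-bla reporter, stimulated with 5 nM dexamethasone (final) alongside test compounds for 18 h.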

Experiment [20] in a line: qHTS assay for small molecule agonists of the p53 signaling pathway (AID 651631; calls by dose curve; note: nearly all actives have a fitted effect of over 15% in size). An outline of the steps: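 HCT-116 cells carrying a stable p53 response element–beta-lactamase reporter were plated, rested 5 h at 37 °C, then exposed to compound in DMSO for 16 h at 37 °C; reporter activity was read as FRET substrate fluorescence after 2 h at room temperature.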

Where “and” joins values, the source holds several entries; their conditions need not be identical. Equal values may be shown once. Inconclusive results are not listed. Calls of active or inactive are those of the source. Unless noted, calls come from the whole dose curve; as a rule, active = well fitted curve in the direction sought with a large enough effect in the repeat runs; inconclusive = weak or mixed curves; inactive = no such curve, though single readings can be large; an effect the other way counts as inactive or inconclusive.

Consider seven compounds from PubChem BioAssay (Tox21).

Glucocorticoid receptor (Homo sapiens), sequence (P04150 whole entry, looked up): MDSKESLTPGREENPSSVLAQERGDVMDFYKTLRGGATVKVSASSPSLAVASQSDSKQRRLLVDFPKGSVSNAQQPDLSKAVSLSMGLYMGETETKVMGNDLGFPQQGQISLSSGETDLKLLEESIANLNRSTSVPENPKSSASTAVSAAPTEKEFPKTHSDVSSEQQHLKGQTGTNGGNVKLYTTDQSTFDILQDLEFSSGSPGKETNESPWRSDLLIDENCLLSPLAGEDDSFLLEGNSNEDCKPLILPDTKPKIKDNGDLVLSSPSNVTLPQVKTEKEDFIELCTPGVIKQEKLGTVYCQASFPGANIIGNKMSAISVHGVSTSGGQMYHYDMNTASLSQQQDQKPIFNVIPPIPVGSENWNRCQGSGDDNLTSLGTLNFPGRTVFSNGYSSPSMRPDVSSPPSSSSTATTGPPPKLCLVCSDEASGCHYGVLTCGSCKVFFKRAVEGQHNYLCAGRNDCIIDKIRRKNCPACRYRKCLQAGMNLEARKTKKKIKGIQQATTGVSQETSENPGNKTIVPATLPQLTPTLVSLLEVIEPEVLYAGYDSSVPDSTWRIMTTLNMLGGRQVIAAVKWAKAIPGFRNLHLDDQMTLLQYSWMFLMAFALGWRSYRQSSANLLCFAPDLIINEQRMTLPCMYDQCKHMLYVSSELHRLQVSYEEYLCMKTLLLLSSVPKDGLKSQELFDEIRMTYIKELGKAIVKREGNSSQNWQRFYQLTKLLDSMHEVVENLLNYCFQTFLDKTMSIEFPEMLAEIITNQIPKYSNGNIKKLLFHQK

With `Cc1cccnc1`, the Potency entry in experiment [1], in [2], in [3] and in experiment [4] was “inactive” throughout. Besides, the call in [5], in [6], in experiment [7], in experiment [8], in experiment [9] and in experiment [10] was inactive. Moreover, the compound was classed as inactive in experiment [11], in experiment [12], in experiment [13], in experiment [14], in experiment [15] and in experiment [16].
Consider `O=C(O)c1ccccc1C(c1ccc(O)cc1)c1ccc(O)cc1`, for which the outcome in experiment [17], in [6], in [7], in [8], in [9] and in [10] was inactive. The compound was classed as inactive in [11], in experiment [12], in experiment [13], in experiment [14], in experiment [15] and in experiment [16]. Moreover, the Potency entry in experiment [1], in experiment [2], in [3], in experiment [18] and in experiment [19] was “inactive” throughout.
Regarding `COc1ccc(NC(C)=O)cc1N`, the Potency result in [1], in experiment [2], in experiment [3], in experiment [4], in experiment [18] and in [19] was “inactive” throughout. Besides, the call in [6], in experiment [7], in experiment [8], in [9], in experiment [10] and in [11] was inactive. For the same compound, the outcome in experiment [13], in [15] and in experiment [16] was inactive.
With `C=C(C)C(=O)Nc1ccc(Cl)c(Cl)c1`, the compound was classed as inactive in experiment [17], in [5], in [6], in experiment [7], in experiment [8] and in experiment [9]. Further, the result in [10], in experiment [11], in [12], in [13], in [14] and in experiment [15] was inactive. Also, the result in experiment [16] was inactive. Besides, the Potency result in experiment [1] and in experiment [2] was “inactive” each time. Moreover, the Potency in experiment [4] is 19.5 µM (active) and 30.5 µM (active).
As to `CC1=CC(=O)NS(=O)(=O)O1`, the Potency entry in experiment [1], in [3], in experiment [4], in [18] and in experiment [19] was “inactive” in each case. Besides, the call in [6], in [7], in experiment [8], in experiment [9], in experiment [10] and in experiment [11] was inactive. Moreover, the outcome in [12], in experiment [13], in experiment [14], in experiment [15] and in experiment [16] was inactive.
Consider `CC(=O)OCC(=O)[C@@]12N=C(C)O[C@@H]1C[C@H]1[C@@H]3CCC4=CC(=O)C=C[C@]4(C)[C@H]3[C@@H](O)C[C@@]12C`, for which the Potency result in experiment [20], in experiment [1] and in experiment [3] was “inactive” each time. Further, the call in [5], in experiment [6], in experiment [7], in experiment [8], in [11] and in experiment [13] was inactive. The result in experiment [15] and in [16] was inactive. The Potency in experiment [18] is 425 nM (active) and 155 nM (active).
Regarding `COS(C)(=O)=O`, the compound was classed as inactive in [17], in [5], in experiment [6], in experiment [7], in [8] and in [9]. Further, the result in [11], in experiment [12], in [13], in experiment [14], in [15] and in [16] was inactive. Also, the Potency result in experiment [1], in [2], in experiment [3], in [4], in [18] and in experiment [19] was “inactive” throughout.
